Source: the supplement of paper PMC8728848
This is one part of a sample in which the strongest signals are shown more often than they occur.

What was measured:
Assay in all cases: glycan array binding signal (z-score within array); higher = stronger binding
Details in all cases: glycan notation: IUPAC condensed, linker removed
[1] = molecular target: Fuc(a1-2)Gal(b1-3)GalNAc(a1-3)[Fuc(a1-2)]Gal(b1-4)GlcNAc
In short: (§1)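 The binding signal is a Z-score computed within each array and averaged over linkers. Arrays of the same protein sequence at different concentrations or buffers were also averaged together. Data originate from 3228 arrays in the Consortium for Functional Glycomics database, kept only where the protein sequence was available.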

Fuc(a1-2)Gal(b1-3)GlcNAc = molecular target: Fuc(a1-2)Gal(b1-3)GlcNAc
In short: as §1

[2] = molecular target: Fuc(a1-2)Gal(b1-3)GlcNAc(b1-2)Man(a1-3)[Fuc(a1-2)Gal(b1-3)GlcNAc(b1-2)Man(a1-6)]Man(b1-4)GlcNAc(b1-4)GlcNAc
In short: as §1

[3] = molecular target: Fuc(a1-2)Gal(b1-3)GlcNAc(b1-3)[Gal(b1-4)GlcNAc(b1-6)]Gal(b1-4)Glc
In short: as §1

[4] = molecular target: Fuc(a1-2)Gal(b1-3)GlcNAc6S
In short: as §1

[5] = molecular target: Fuc(a1-2)Gal(b1-4)GlcNAc(b1-2)Man(a1-3)[Fuc(a1-2)Gal(b1-4)GlcNAc(b1-2)Man(a1-6)]Man(b1-4)GlcNAc(b1-4)GlcNAc
In short: as §1

[6] = molecular target: Fuc(a1-2)[Gal(a1-3)]Gal(b1-3)GlcNAc(b1-3)GalNAc
In short: as §1

[7] = molecular target: Fuc(a1-2)[Gal(a1-3)]Gal(b1-4)GlcNAc(b1-2)Man(a1-3)[Fuc(a1-2)[Gal(a1-3)]Gal(b1-4)GlcNAc(b1-2)Man(a1-6)]Man(b1-4)GlcNAc(b1-4)GlcNAc
In short: as §1

[8] = molecular target: Fuc(a1-2)[GalNAc(a1-3)]Gal(b1-4)GlcNAc(b1-6)GalNAc
In short: as §1

[9] = molecular target: Fuc(a1-3)[Gal(b1-4)]GlcNAc
In short: as §1

[10] = molecular target: Gal(a1-3)Gal(b1-4)GlcNAc(b1-2)Man
In short: as §1

[11] = molecular target: Gal(a1-4)Gal(b1-3)GlcNAc(b1-2)Man(a1-3)[Gal(a1-4)Gal(b1-3)GlcNAc(b1-2)Man(a1-6)]Man(b1-4)GlcNAc(b1-4)GlcNAc
In short: as §1

Gal(a1-4)GlcNAc = molecular target: Gal(a1-4)GlcNAc
In short: as §1

Gal(b1-3)Gal(b1-4)GlcNAc = molecular target: Gal(b1-3)Gal(b1-4)GlcNAc
In short: as §1

[12] = molecular target: Gal(b1-3)GlcNAc(b1-3)Gal(b1-4)GlcNAc(b1-2)[Gal(b1-3)GlcNAc(b1-3)Gal(b1-4)GlcNAc(b1-6)]Man(a1-6)[Gal(b1-3)GlcNAc(b1-3)Gal(b1-4)GlcNAc(b1-2)Man(a1-3)]Man(b1-4)GlcNAc(b1-4)[Fuc(a1-6)]GlcNAc
In short: as §1

[13] = molecular target: Gal(b1-3)[Fuc(a1-4)]GlcNAc(b1-2)Man(a1-3)[Gal(b1-3)[Fuc(a1-4)]GlcNAc(b1-2)Man(a1-6)]Man(b1-4)GlcNAc(b1-4)[Fuc(a1-6)]GlcNAc
In short: as §1

Gal(b1-4)Glc = molecular target: Gal(b1-4)Glc
In short: as §1

[14] = molecular target: Gal(b1-4)GlcNAc(b1-3)Gal(b1-3)GalNAc
In short: as §1

[15] = molecular target: Gal(b1-4)GlcNAc(b1-3)Gal(b1-3)GlcNAc
In short: as §1

[16] = molecular target: Gal(b1-4)GlcNAc(b1-3)Gal(b1-4)GlcNAc(b1-3)Gal(b1-4)GlcNAc(b1-2)Man(a1-3)[Gal(b1-4)GlcNAc(b1-3)Gal(b1-4)GlcNAc(b1-3)Gal(b1-4)GlcNAc(b1-2)Man(a1-6)]Man(b1-4)GlcNAc(b1-4)[Fuc(a1-6)]GlcNAc
In short: as §1

[17] = molecular target: Gal(b1-4)GlcNAc(b1-3)Gal(b1-4)GlcNAc(b1-3)Gal(b1-4)GlcNAc(b1-2)[Gal(b1-4)GlcNAc(b1-3)Gal(b1-4)GlcNAc(b1-3)Gal(b1-4)GlcNAc(b1-6)]Man(a1-6)[Gal(b1-4)GlcNAc(b1-3)Gal(b1-4)GlcNAc(b1-3)Gal(b1-4)GlcNAc(b1-2)Man(a1-3)]Man(b1-4)GlcNAc(b1-4)[Fuc(a1-6)]GlcNAc
In short: as §1

[18] = molecular target: Gal(b1-4)GlcNAc(b1-3)Gal(b1-4)GlcNAc(b1-3)Gal(b1-4)GlcNAc(b1-3)Gal(b1-4)GlcNAc(b1-3)Gal(b1-4)GlcNAc(b1-2)[Gal(b1-4)GlcNAc(b1-3)Gal(b1-4)GlcNAc(b1-3)Gal(b1-4)GlcNAc(b1-3)Gal(b1-4)GlcNAc(b1-3)Gal(b1-4)GlcNAc(b1-6)]Man(a1-6)[Gal(b1-4)GlcNAc(b1-3)Gal(b1-4)GlcNAc(b1-3)Gal(b1-4)GlcNAc(b1-3)Gal(b1-4)GlcNAc(b1-3)Gal(b1-4)GlcNAc(b1-2)Man(a1-3)]Man(b1-4)GlcNAc(b1-4)[Fuc(a1-6)]GlcNAc
In short: as §1

Gal4S(b1-4)GlcNAc = molecular target: Gal4S(b1-4)GlcNAc
In short: as §1

Gal6P(b1-4)GlcNAc = molecular target: Gal6P(b1-4)GlcNAc
In short: as §1

Gal6S(b1-3)GlcNAc6S = molecular target: Gal6S(b1-3)GlcNAc6S
In short: as §1

GalNAc(b1-6)GalNAc = molecular target: GalNAc(b1-6)GalNAc
In short: as §1

GalNAc6S(b1-4)GlcNAc = molecular target: GalNAc6S(b1-4)GlcNAc
In short: as §1

B1: Nc3LysM-2 (protein)
chain: AHVLQARQSVSCDFATAANTGDTCASFAAAWGITEAAFAKLNPGVSCPGNLIAGSEYCVIGTVSTGAPTTTKAATTSTTPPTTTTTTKATTLSTSTTSVSPTGPSPQMPSITSTCNKFYQVQSGDGCWSIEQAQGVSASDFMAWNKAVDAQCDNLWLGYYVCVGVKGGSSPPPTTTTKPASSSAPTPQMPNTVSNCKKFHKVVSGDGCWAIEQAAGISASDFAKWNPYVDAACDNLWLGYYVCIGV
[1]
  glycan array binding signal (z-score): -0.746
Fuc(a1-2)Gal(b1-3)GlcNAc
  glycan array binding signal (z-score): 0.966
[2]
  glycan array binding signal (z-score): -0.335
[3]
  glycan array binding signal (z-score): 0.735
[4]
  glycan array binding signal (z-score): -1.29
[5]
  glycan array binding signal (z-score): 2.21
[6]
  glycan array binding signal (z-score): -0.745
[7]
  glycan array binding signal (z-score): 2.78
[8]
  glycan array binding signal (z-score): -1.2
[9]
  glycan array binding signal (z-score): -0.073
[10]
  glycan array binding signal (z-score): -0.456
[11]
  glycan array binding signal (z-score): -0.185
Gal(a1-4)GlcNAc
  glycan array binding signal (z-score): 0.991
Gal(b1-3)Gal(b1-4)GlcNAc
  glycan array binding signal (z-score): -0.043
[12]
  glycan array binding signal (z-score): 2.73
[13]
  glycan array binding signal (z-score): 0.856
Gal(b1-4)Glc
  glycan array binding signal (z-score): -0.252
[14]
  glycan array binding signal (z-score): -1.18
[15]
  glycan array binding signal (z-score): 0.13
[16]
  glycan array binding signal (z-score): 2.69
[17]
  glycan array binding signal (z-score): 5.8
[18]
  glycan array binding signal (z-score): 2.29
Gal4S(b1-4)GlcNAc
  glycan array binding signal (z-score): -1.15
Gal6P(b1-4)GlcNAc
  glycan array binding signal (z-score): -0.044
Gal6S(b1-3)GlcNAc6S
  glycan array binding signal (z-score): -1.34
GalNAc(b1-6)GalNAc
  glycan array binding signal (z-score): 0.877
GalNAc6S(b1-4)GlcNAc
  glycan array binding signal (z-score): 0.893
